Tests used:
Test in all cases: log2 ratio of Biotin-Ahx-Ub-VS probe labelling (fragment/DMSO); higher = less target engagement (more negative = stronger competition), active = hit call of the paper (q ≤ 0.05, log2 ratio ≤ -1)
Conditions in all cases: compound concentration: 200 uM; treatment time: 3 h
USP34 = USP34 (UniProt Q70CQ2)
Method in brief: (§1)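 Values give the average log2 ratio of fragment to vehicle, assessed by unpaired t-test on global-median-normalised Spectronaut label-free quantities. Proteins needed ≥2 unique peptides. HEK293T lysate (495 µg per sample) was treated in triplicate with fragment at 200 µM or vehicle for 3 h and then with Biotin-Ahx-Ub-VS at 0.5 µM final for 1 h. Labelled DUBs were NeutrAvidin-enriched, digested and run by diaPASEF LC-MS/MS.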

USP36 = target: T1, USP36 (UniProt Q9P275)
T1 sequence (whole entry): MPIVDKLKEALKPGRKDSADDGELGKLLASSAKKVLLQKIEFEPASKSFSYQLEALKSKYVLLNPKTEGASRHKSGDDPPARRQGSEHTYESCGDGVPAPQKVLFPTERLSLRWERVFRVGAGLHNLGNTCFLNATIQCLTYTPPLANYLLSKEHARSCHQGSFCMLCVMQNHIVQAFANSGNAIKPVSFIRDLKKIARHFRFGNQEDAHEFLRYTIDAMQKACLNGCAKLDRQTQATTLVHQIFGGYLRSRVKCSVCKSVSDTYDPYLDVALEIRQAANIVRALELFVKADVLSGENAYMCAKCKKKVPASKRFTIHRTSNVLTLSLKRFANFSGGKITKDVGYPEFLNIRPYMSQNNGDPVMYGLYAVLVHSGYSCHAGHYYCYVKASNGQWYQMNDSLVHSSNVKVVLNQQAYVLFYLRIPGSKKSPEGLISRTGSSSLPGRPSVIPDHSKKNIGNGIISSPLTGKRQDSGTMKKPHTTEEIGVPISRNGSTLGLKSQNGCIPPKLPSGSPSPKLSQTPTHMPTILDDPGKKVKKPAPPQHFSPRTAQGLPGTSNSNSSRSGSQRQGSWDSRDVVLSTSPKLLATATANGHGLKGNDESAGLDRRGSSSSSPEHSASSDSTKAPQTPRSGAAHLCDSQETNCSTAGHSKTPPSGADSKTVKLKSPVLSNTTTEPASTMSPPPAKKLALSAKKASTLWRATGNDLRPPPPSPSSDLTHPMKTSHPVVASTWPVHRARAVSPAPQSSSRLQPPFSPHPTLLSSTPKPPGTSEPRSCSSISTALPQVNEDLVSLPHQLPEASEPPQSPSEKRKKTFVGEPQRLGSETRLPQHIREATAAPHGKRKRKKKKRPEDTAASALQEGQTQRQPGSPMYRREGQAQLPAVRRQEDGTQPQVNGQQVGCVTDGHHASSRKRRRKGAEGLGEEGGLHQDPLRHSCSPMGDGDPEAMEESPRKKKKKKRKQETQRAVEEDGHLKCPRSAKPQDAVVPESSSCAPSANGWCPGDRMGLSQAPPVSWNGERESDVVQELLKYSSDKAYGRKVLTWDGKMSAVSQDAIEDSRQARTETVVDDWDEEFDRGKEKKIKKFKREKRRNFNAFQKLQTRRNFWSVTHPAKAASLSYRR
Method in brief: as §1

USP38 = target: T2, USP38 (UniProt Q8NB14)
T2 sequence (whole entry): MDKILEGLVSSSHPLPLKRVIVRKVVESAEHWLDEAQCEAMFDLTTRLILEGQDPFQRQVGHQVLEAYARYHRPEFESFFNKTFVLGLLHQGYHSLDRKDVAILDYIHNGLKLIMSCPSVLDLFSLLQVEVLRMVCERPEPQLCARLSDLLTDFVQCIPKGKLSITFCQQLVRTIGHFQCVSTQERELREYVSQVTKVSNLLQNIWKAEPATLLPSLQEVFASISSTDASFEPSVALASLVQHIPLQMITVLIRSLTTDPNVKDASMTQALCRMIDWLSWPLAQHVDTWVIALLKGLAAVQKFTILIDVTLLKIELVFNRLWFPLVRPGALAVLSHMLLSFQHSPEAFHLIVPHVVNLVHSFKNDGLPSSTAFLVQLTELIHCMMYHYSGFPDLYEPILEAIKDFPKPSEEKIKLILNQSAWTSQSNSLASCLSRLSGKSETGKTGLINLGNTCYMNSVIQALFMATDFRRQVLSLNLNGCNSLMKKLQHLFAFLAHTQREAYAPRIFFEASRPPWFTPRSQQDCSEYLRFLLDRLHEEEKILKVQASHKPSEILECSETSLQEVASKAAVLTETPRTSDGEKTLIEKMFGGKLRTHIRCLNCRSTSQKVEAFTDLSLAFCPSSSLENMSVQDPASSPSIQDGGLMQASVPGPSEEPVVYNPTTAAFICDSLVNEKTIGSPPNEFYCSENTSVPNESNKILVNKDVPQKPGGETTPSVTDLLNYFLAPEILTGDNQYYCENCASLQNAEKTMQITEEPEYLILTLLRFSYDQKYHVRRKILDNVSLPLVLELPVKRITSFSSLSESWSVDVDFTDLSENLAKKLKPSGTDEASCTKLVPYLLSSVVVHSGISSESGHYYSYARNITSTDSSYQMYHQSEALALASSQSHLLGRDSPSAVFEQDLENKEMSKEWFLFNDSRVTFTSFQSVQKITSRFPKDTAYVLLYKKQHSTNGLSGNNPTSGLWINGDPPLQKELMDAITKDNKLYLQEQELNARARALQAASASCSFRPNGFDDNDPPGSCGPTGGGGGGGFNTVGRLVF
Method in brief: as §1

USP39 = target: T3, USP39 (UniProt Q53GS9)
T3 sequence (whole entry): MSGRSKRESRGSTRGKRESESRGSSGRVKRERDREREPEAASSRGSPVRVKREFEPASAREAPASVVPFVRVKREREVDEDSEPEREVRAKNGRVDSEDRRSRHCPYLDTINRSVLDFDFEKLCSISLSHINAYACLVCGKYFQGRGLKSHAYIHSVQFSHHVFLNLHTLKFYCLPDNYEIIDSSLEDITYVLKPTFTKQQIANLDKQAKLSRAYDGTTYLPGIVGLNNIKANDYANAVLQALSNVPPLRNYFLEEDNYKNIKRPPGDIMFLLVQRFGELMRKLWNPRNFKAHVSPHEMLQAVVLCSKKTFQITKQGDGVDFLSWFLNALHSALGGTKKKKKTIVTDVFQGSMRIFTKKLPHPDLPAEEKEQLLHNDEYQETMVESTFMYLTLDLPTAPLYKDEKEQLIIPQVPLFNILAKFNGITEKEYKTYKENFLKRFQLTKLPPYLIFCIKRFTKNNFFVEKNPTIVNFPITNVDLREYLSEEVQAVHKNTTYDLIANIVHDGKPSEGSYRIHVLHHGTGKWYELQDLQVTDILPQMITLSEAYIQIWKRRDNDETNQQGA
Method in brief: as §1

USP4 = target: T4, USP4 (UniProt Q13107)
T4 sequence (whole entry): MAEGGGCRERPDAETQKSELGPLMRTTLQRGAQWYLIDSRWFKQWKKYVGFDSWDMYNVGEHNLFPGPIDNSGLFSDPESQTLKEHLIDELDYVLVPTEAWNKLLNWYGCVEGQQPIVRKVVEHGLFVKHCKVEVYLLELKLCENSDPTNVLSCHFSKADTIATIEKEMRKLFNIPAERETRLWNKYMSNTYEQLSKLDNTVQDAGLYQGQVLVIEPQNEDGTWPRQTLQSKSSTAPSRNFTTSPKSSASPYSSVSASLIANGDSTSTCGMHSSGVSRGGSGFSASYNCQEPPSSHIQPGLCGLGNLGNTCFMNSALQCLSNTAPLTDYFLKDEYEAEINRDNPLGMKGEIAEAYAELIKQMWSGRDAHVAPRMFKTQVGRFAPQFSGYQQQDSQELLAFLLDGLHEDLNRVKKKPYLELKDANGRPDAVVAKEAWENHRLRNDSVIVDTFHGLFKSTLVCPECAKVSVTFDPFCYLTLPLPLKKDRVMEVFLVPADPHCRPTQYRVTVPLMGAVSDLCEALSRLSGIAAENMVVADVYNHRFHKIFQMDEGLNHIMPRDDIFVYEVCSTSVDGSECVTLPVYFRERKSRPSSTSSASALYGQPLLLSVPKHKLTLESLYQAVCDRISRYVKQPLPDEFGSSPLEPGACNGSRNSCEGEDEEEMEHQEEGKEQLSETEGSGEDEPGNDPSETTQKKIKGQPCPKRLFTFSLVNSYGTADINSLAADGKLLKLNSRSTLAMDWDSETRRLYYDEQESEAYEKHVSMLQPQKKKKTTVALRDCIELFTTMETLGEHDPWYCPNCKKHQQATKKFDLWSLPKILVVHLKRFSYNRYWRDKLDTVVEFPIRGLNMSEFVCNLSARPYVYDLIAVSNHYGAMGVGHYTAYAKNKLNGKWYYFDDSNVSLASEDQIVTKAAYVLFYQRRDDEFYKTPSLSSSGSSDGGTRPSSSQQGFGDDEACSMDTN
Method in brief: as §1

Measured: log2 ratio of Biotin-Ahx-Ub-VS probe labelling

Chain of USP34 (Q70CQ2 whole entry, the tested form may be a part): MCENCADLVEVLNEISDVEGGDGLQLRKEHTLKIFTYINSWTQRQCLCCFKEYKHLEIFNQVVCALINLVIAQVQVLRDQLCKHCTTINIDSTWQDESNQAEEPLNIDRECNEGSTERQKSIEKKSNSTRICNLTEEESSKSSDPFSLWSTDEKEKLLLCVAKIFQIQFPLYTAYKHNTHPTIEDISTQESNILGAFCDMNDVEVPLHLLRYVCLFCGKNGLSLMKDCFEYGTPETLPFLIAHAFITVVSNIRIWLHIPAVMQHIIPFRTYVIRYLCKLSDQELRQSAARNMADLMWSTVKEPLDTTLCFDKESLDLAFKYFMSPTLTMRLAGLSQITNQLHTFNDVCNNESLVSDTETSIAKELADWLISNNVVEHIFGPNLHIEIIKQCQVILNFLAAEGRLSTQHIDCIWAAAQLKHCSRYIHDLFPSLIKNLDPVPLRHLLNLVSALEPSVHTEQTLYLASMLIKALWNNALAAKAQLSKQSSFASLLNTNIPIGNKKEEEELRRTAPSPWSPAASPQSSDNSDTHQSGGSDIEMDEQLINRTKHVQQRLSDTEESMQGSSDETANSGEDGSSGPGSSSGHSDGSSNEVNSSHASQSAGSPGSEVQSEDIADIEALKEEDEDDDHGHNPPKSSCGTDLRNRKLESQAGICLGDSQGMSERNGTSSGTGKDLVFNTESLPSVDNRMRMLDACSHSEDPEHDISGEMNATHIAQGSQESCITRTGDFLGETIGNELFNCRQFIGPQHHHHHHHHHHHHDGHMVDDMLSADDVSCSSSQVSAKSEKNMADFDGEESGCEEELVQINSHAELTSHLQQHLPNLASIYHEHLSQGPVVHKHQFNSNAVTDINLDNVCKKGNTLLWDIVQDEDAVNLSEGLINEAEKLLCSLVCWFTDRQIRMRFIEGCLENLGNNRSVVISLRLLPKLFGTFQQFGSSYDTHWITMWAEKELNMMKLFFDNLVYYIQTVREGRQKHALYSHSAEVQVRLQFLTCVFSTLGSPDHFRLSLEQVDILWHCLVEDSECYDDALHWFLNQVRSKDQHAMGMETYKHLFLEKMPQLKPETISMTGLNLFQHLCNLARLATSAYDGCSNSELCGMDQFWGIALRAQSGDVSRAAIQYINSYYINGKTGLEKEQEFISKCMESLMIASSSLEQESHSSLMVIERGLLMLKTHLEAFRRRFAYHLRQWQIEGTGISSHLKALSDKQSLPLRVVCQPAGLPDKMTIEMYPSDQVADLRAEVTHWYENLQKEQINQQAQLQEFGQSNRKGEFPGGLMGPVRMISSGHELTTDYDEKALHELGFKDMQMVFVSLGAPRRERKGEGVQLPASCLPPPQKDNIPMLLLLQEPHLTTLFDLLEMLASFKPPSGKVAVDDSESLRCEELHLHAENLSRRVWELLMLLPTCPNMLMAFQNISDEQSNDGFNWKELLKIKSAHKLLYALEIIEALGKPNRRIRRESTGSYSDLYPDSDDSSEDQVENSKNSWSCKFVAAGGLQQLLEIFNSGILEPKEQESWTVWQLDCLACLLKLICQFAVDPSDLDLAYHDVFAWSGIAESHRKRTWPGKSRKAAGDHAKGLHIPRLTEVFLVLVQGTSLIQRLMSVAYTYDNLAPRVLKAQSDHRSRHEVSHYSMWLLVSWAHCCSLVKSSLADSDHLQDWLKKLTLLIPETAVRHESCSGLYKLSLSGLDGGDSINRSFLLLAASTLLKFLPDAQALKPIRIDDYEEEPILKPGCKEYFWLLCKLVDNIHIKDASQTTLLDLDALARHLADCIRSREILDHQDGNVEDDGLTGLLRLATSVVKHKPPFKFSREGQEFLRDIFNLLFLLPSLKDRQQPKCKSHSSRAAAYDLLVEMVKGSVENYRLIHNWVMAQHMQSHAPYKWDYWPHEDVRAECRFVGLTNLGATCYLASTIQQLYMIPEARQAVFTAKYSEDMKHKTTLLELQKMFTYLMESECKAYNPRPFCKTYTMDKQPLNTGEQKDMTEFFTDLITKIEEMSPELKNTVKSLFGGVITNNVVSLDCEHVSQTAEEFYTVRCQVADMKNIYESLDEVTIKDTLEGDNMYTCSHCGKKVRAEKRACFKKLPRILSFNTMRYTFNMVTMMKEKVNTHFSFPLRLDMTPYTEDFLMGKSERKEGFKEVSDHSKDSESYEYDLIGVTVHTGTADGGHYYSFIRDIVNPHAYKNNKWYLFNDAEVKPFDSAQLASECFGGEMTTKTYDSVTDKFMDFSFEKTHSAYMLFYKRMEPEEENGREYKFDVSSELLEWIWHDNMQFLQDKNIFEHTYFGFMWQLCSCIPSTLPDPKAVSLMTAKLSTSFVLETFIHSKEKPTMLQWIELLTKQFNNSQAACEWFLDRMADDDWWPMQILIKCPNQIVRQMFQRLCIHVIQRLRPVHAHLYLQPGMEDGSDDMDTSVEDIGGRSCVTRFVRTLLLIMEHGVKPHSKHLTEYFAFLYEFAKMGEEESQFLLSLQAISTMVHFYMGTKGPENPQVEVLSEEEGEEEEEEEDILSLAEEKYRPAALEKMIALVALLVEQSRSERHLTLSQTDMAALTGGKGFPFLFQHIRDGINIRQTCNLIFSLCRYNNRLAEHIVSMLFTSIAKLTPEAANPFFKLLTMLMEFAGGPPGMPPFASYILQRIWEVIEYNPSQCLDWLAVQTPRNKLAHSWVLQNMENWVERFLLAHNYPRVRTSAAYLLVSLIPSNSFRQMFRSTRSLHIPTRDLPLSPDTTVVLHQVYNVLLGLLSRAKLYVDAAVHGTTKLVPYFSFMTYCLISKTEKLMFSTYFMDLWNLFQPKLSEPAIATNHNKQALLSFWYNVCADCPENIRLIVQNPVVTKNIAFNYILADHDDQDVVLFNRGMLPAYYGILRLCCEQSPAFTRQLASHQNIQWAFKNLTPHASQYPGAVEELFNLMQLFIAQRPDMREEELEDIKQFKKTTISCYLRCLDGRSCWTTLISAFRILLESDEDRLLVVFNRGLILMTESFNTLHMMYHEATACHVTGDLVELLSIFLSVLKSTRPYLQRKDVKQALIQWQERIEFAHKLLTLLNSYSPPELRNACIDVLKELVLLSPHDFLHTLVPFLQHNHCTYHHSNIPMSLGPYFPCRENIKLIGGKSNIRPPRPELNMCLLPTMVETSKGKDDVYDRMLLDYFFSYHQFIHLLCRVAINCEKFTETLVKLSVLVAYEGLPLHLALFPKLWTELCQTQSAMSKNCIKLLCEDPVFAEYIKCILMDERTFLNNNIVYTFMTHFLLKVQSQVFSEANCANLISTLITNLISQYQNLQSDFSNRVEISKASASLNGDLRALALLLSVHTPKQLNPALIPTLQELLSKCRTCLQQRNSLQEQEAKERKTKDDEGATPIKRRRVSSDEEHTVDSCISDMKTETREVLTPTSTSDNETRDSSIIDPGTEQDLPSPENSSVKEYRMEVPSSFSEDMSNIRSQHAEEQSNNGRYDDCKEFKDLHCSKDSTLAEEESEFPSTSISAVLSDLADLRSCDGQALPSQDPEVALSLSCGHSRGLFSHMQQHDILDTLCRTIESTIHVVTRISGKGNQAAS

CC(NC(=O)CCl)c1csc(-c2ccccc2)n1.Cl (stereo not given)
inactive: USP34 -0.477 | USP36 -0.276 | USP38 -0.266 | USP39 0.0283 | USP4 -0.166

Reference: the supplement of paper PMC11732987, “Enantioselective OTUD7B fragment discovery through chemoproteomics screening and high-throughput optimisation” (Communications Chemistry, 2025)
